# According to PMC5540273 (PLoS ONE, 2017):
# Legend:
# YANK1 = test system: T1, YANK1
# T1 construct: gene STK32A
# AAK1 = conditions: concentration: 1 μM, replicates: in singlicate; n = 1
# ABL1-nonphosphorylated = conditions: concentration: 1 μM, replicates: in singlicate; n = 1
# ABL1-phosphorylated = conditions: concentration: 1 μM, replicates: in singlicate; n = 1
# p38-alpha = test system: T2, p38-alpha
# T2 construct: gene MAPK14
# VPS34 = test system: T3, VPS34
# T3 construct: gene PIK3C3
# 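Throughout, for %Inh: KINOMEscan kinase panel screen.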
# 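Throughout, for Kd: kd values determined as follow-up on hits from a single-replicate KINOMEscan panel screen.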
smiles,measurement,setting,value
FC(F)(F)c1ccc(-c2cc(-c3c[nH]nc3-c3ccccn3)ccn2)cc1 [GW599550],Kd,YANK1,> 10000 nM
same,%Inh,AAK1,24%
same,%Inh,ABL1-nonphosphorylated,17%
same,%Inh,ABL1-phosphorylated,21%
NC(=O)c1sc(-n2cnc3ccccc32)cc1OCc1ccccc1F [GSK1024306],Kd,p38-alpha,280 nM
same,%Inh,AAK1,45%
same,%Inh,ABL1-nonphosphorylated,0%
same,%Inh,ABL1-phosphorylated,0%
O=C(NCCCN1CCCC1=O)c1cnc(NCc2cc(Cl)ccc2Cl)nc1NC1CCNCC1,%Inh,AAK1,0%
same,%Inh,ABL1-nonphosphorylated,0%
same,%Inh,ABL1-phosphorylated,0%
O=c1cc(N2CCOCC2)nc2n(Cc3cccc(Cl)c3)ccn12 [GSK2296823],Kd,VPS34,35 nM
same,%Inh,AAK1,0%
same,%Inh,ABL1-nonphosphorylated,0%
same,%Inh,ABL1-phosphorylated,7%
Nc1n[nH]c2nnc(-c3ccccc3)cc12 [SB-517389],Kd,TSSK3,> 10000 nM
same,%Inh,AAK1,16%
same,%Inh,ABL1-nonphosphorylated,11%
same,%Inh,ABL1-phosphorylated,5%
CN1CCC(n2cnc(-c3ccc(F)cc3)c2-c2ccnc(NC3CCNCC3)n2)CC1 [SB-229482],Kd,p38-alpha,220 nM
same,%Inh,AAK1,7%
same,%Inh,ABL1-nonphosphorylated,44%
same,%Inh,ABL1-phosphorylated,0%
CCc1nc(-c2cccc(N(C)S(=O)(=O)c3ccccc3)c2)c(-c2ccnc(Nc3ccc(N4CCN(C(C)=O)CC4)nc3)n2)s1 [GSK1645895],Kd,ZAK,220 nM
same,%Inh,AAK1,26%
same,%Inh,ABL1-nonphosphorylated,28%
same,%Inh,ABL1-phosphorylated,7%
CNc1nccc(-c2c(-c3ccc(F)cc3)ncn2C2CCN(C)CC2)n1 [SB-222903],Kd,p38-alpha,53 nM
same,%Inh,AAK1,0%
same,%Inh,ABL1-nonphosphorylated,34%
same,%Inh,ABL1-phosphorylated,6%
CC(C)N1CCC(n2cnc(-c3ccc(F)cc3)c2-c2ccnc(N)n2)CC1 [SB-223132],Kd,p38-alpha,160 nM
same,%Inh,AAK1,9%
same,%Inh,ABL1-nonphosphorylated,50%
same,%Inh,ABL1-phosphorylated,19%
Nc1nc(-c2ccccn2)c(-c2ccnc3ccccc23)s1 [GW548057],Kd,WNK4,> 10000 nM
same,%Inh,AAK1,1%
same,%Inh,ABL1-nonphosphorylated,28%
same,%Inh,ABL1-phosphorylated,26%
